Bioassay records: PubChem, The Scripps Research Institute Molecular Screening Center
This is a sample that favours compounds with a hit; in the whole collection about 2.6% have one here.
SIAE inh: blocks human sialic acid acetylesterase. SIAE FP-Rh probe binding, fluorescence polarization. inhibition, % at 9.66 µM. 0.69% of 370,000 active. AID 1053197;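 active means inhibition above a cutoff: mean of compounds within the control limits plus 3 SD of those, cut at about 17% in these data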;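 further: 0% = plate median of compound wells and 100% = probe without SIAE protein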
PRMT1 inh: blocks human protein arginine methyltransferase 1. Q99873. recombinant PRMT1, activity-based probe fluorescence polarization. inhibition, % at 2.79 µM. 1.3% of 370,000 active;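 active means inhibition above about 21% made by adding two undisclosed values, limit read from the data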
Target sequence (Q99873 whole entry, looked up): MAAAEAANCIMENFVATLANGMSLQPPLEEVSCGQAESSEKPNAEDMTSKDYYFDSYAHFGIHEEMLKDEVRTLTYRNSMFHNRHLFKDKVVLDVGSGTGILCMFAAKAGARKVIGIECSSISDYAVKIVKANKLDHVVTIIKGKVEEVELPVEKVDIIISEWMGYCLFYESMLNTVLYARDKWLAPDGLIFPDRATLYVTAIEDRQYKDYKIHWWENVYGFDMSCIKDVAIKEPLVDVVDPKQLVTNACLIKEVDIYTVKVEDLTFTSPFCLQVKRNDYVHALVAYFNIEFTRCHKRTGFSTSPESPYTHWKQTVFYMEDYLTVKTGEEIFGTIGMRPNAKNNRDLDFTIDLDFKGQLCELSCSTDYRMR
PME-1 inh: blocks human protein phosphatase methylesterase 1; Q9Y570; recombinant PME-1, FP-Rh probe fluorescence polarization; inhibition, % at 5.9 µM; 0.53% of 320,000 active;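 active means inhibition above the campaign mean of all compounds plus 3 SD, cut at about 26% in these data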;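 further: competitive labeling of PME-1 active site by serine hydrolase directed probe; 0% = PME-1 with DMSO and 100% = wells lacking PME-1 enzyme; inhibitors block probe labeling so polarization falls and inhibition rises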
Target sequence (Q9Y570 whole entry, looked up): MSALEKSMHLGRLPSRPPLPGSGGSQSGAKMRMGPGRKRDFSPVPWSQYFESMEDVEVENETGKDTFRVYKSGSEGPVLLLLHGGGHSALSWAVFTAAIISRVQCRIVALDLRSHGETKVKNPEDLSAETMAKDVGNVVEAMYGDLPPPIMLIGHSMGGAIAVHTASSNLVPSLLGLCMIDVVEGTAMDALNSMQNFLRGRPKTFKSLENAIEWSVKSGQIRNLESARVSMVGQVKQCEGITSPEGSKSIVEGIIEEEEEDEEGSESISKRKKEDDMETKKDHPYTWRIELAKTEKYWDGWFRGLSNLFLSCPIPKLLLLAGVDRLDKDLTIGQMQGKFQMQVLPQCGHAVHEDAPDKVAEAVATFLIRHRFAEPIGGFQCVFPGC
Fam108B counter: counter-screen for RBBP9 inhibitors: inhibitors of mouse Fam108B; recombinant Fam108B, FP-Rh probe fluorescence polarization; inhibition, % at 9.51 µM; 0.33% of 300,000 active;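 active means inhibition above the screen mean inhibition plus 3 SD, computed separately per campaign, cut at about 18% in these data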;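 further: inhibitors lower polarization as less probe binds the enzyme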
TCR-CD3 inh: blocks the human TCR-CD3 interaction | TAMRA-labeled TCR probe fluorescence, biochemical | inhibition, % at 9.4 µM | 0.37% of 360,000 active; in the data active means inhibition above about 19%;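 further: recombinant mutant TCR 2C K166C tagged with TAMRA read by polarization; 0% = receptor in buffer alone and 100% = receptor with positive control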
PAD4 FP inh: inhibitors of human PAD4; AID 485272; recombinant PAD4, RCA probe fluorescence polarization; inhibition, % at 6.36 µM; 0.41% of 330,000 active; Q9UM07;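 active means percent inhibition above a cutoff equal to the mean of all tested compounds plus 3 SD, cut at about 15% in these data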;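 further: 0% = PAD4 with RCA probe and DMSO and 100% = probe without PAD4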
PAD4 FP conf: PAD4 (human) inhibition, confirmed | 28% of 1,200 active | recombinant PAD4, RCA probe fluorescence polarization | AID 488796 | inhibition, % at 6.36 µM | shares compounds with PAD4 FP inh;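 active means mean inhibition across replicates above the hit cutoff set by the earlier primary screen, cut at about 15% in these data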;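 further: inhibitors block active-site labeling by the probe so polarization falls; 0% = PAD4 with probe and DMSO and 100% = probe without PAD4 enzyme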
Active calls of the source: *; . = not tested or not shown.

SMILES | SIAE inh | PRMT1 inh | PME-1 inh | Fam108B counter | TCR-CD3 inh | PAD4 FP inh | PAD4 FP conf
CC(C)CNc1nnnc2c1sc1nc(N3CCOCC3)c3c(c12)CC(C)(C)SC3 | -1.5 | 0.5 | 20.0 | -7.2 | -1.4 | 27.2* | 11.7
CC(C)[C@@H](CO)N(Cc1cn(Cc2ccccc2)nn1)S(=O)(=O)c1ccccc1Br | 1.2 | -2.4 | . | . | . | . | .
Cc1nn(-c2cccc(Cl)c2)c2c1C(c1cccnc1)C(C#N)=C(N)O2 (stereo not given) | 10.2 | 1.8 | -0.1 | 4.1 | -1.2 | 62.2* | -7.6
CCN(CC)c1cccc(OC2=NS(=O)(=O)c3ccccc32)c1 | 30.6* | 5.3 | 11.0 | 6.0 | 52.8* | 64.6* | -4.1
NC(=O)c1ccc(-n2nnnc2SCC(=O)Nc2ccccc2-c2ccccc2)cc1 | 4.0 | -2.6 | 4.2 | 4.2 | 0.7 | 16.2* | 4.6
CCCCCC[C@@H](CCCc1ccccc1OC)CN(CCCC)S(C)(=O)=O | 1.9 | 4.4 | . | . | . | . | .
COc1ccc(CCNC(=O)c2c[nH]c3ccc(F)cc3c2=O)cc1OC | -6.1 | 0.1 | -5.7 | -2.9 | -1.2 | 83.2* | 3.5
O=C1C=C[C@H]2CC[C@@H](O)[C@@H]1[C@@H]2Sc1ccccc1 | 1.0 | -0.8 | . | . | . | . | .
CC(=O)c1c(N=CN(C)C)nc(C)nc1-c1ccccc1 | 5.5 | -2.2 | 0.4 | -2.4 | 0.1 | -0.5 | .
CCOc1cc(CCNC(=O)c2cc(-c3ccccc3)c(N3CCOCC3)s2)ccc1OC | 0.9 | 0.7 | . | . | . | . | .
O=C1CC(Sc2cccs2)C(=O)N1c1ccccc1 (stereo not given) | 6.1 | 48.8* | -1.8 | -1.9 | 8.0 | 24.4* | 6.2
c1ccc(OC2CCN(c3ncnc4sccc34)CC2)cc1 | -4.2 | -5.5 | . | . | . | . | .
CCN(CC)S(=O)(=O)c1ccc2c(c1)c(=O)c(C(=O)N1CCN(c3ccccn3)CC1)cn2C | -0.1 | -1.1 | 3.0 | -1.9 | -6.3 | 20.0* | -4.3
NS(=O)(=O)c1ccc(NC(=S)NCc2ccc(Cl)cc2)cc1 | -9.4 | 4.4 | -5.0 | -3.4 | 3.5 | 20.0* | 6.5
O=C(NC(=S)Nc1ccc(F)c([N+](=O)[O-])c1)c1ccccc1F | 3.3 | 33.0* | 4.7 | 2.7 | 1.3 | 17.5* | 3.1
O=C(O)[C@H](Cc1ccccc1)NC(=O)N1CCC(Cc2ccccc2)CC1 | 1.4 | 2.6 | -6.7 | 1.0 | -6.3 | 42.0* | -0.4
COc1ccc(Cn2cc(COC(=O)N3CCOCC3)nn2)cc1 | -2.9 | -0.3 | . | . | . | . | .
O=C1c2ccc(-c3ccc(F)cc3OCc3ccccc3)cc2S(=O)(=O)c2cccc(C(=O)N3CCCC3)c21 | . | . | 2.7 | . | . | 16.6* | 14.9*
Cc1ccc(-n2nc(C)c3c2OC(N)=C(C#N)C3c2ccc(F)cc2)cc1 (stereo not given) | 1.6 | -1.2 | 4.7 | 5.7 | 4.8 | 43.1* | -0.9
CC1(C)N([O-])c2cc([N+](=O)[O-])ccc2[N+]1=O | 5.6 | 12.4 | 23.2 | 14.8 | 15.9 | 30.1* | 15.1*
Cc1cc(C)c(C)c(S(=O)(=O)N2CCC(C(=O)N3CCCC3)CC2)c1C | 6.4 | -0.6 | 5.2 | . | -0.8 | 57.7* | -8.2
CC(C)c1ccc(OCc2nc(-c3ccccn3)no2)c(Br)c1 | -5.1 | -2.1 | -7.9 | -2.3 | -4.4 | 20.2* | -3.2
COc1cc(/C=N/Nc2nncn2N)ccc1OCc1c(C)no[n+]1[O-] | 3.3 | 3.5 | 5.4 | 1.4 | -3.4 | 45.4* | -9.4
C(=C\c1ccc2ccccc2n1)/c1ccccc1 | -10.8 | 7.1 | 2.6 | -4.1 | -1.8 | 1.3 | .
CCC(C)(C)NC(=O)C(c1ccc(F)cc1)N(Cc1ccco1)C(=O)c1snc(C(N)=O)c1N (stereo not given) | 4.3 | 1.4 | -6.3 | -2.0 | -6.3 | 16.3* | 2.7
SMILES | SIAE inh | PRMT1 inh | PME-1 inh | Fam108B counter | TCR-CD3 inh | PAD4 FP inh | PAD4 FP conf
COC(=O)[C@]12C[C@H](CC(=O)N3CCSCC3)C(=O)N(CCc3ccc(OC)c(OC)c3)C1=C[C@H](C1CCCC1)O[C@@H]2C | 1.3 | 0.8 | . | . | . | . | .
Cc1[nH][nH]c(=O)c1C(c1ccc(-c2cccc(C(=O)O)c2)o1)c1c(C)[nH][nH]c1=O | 10.3 | 20.8 | 0.8 | -1.0 | 10.7 | 33.3* | -11.7
COc1cccc(C(C[N+](=O)[O-])c2c(C)[nH]n(-c3ccccc3)c2=O)c1 (stereo not given) | 5.1 | -0.8 | 5.8 | 4.0 | 0.5 | 34.6* | -0.9
CC1=NN(c2ccc(C)cc2)C(=O)/C1=C\c1ccc(Br)s1 | 10.2 | 0.1 | 4.6 | 11.3 | 0.1 | 21.2* | 40.5*
COc1ccc(/C=N/Nc2nncn2N)cc1Br | 3.2 | 6.3 | -2.0 | -0.4 | 2.5 | 53.0* | 3.4
O=C(Nc1c(-c2ccc(C(F)(F)F)cc2)nc2ncccn12)c1ccccc1 | 4.0 | 1.9 | . | . | . | . | .
COc1cccc(-c2ccc(CC[C@H]3O[C@H]4CC[C@@H](CO)O[C@H]4C[C@H]3NS(C)(=O)=O)cc2)c1 | 6.1 | -0.4 | . | . | . | . | .
CCOc1ccccc1C(=O)NCC(=O)NCCCc1ccccc1 | -0.6 | -2.4 | 0.6 | 1.2 | -2.4 | 62.2* | -1.1
CCCCNS(=O)(=O)CC1NCc2cc(F)ccc21 (stereo not given) | -4.3 | 2.8 | . | . | . | . | .
Cc1cc(C)c(NC(=S)N(CCN2CCCCC2)Cc2ccco2)c(C)c1 | 9.5 | 4.7 | -1.6 | 1.9 | -0.9 | -0.4 | .
Cc1ccc(CNC(=O)O[C@H]2CC[C@@]34CCCN3C(=O)CCC[C@H]4C2)cc1 | 0.0 | -10.5 | . | . | . | . | .
C#CCCCN([C@@H](CC(C)C)C(=O)OC)S(=O)(=O)c1ccccc1Br | 1.8 | 1.7 | . | . | . | . | .
CC(C)c1ccc(N=c2c([N+](=O)[O-])nn(-c3ccc4c(c3)OCCO4)n2O)cc1 | 3.3 | -0.8 | 6.1 | -2.1 | -1.6 | 18.5* | 1.9
O=C1CC(SCCc2nc3ccccc3[nH]2)C(=O)N1c1ccc(F)cc1 (stereo not given) | -1.5 | 18.8 | 7.5 | -2.3 | 0.3 | -3.4 | .
CC(=Nc1cccc(O)c1)c1sc2ccccc2c1O | 6.7 | 20.1 | 14.0 | 5.7 | 2.0 | 9.6 | .
CCCCOCCCNC(=O)C[C@H]1C[C@@]2(C(=O)OC)C(=C[C@H](C(C)(C)C)O[C@@H]2C)N(Cc2cccc3ccccc23)C1=O | 2.0 | 2.0 | . | . | . | . | .
CC(NCc1ccco1)C(=O)N1CCN(c2cccc(C(F)(F)F)c2)CC1 (stereo not given) | 5.9 | -3.4 | . | . | . | . | .
C=CCN1CN(S(=O)(=O)c2cccc(Cl)c2)c2nc3ccccc3nc21 | -2.5 | 3.9 | 8.6 | -4.7 | -7.5 | 46.4* | 3.0
CCCCCC(=O)Nc1nc(C)c(-c2csc(Nc3cc(OC)ccc3OC)n2)s1 | 16.5 | 2.3 | 26.1 | 12.6 | 1.5 | -1.7 | .
